{
  "source": "PubChem BioAssay (NCI)",
  "note": "“And” between values parts separate entries of the source, which are not always exact repeats. Equal values may be shown once. This is part of a sample that, as a whole, favours compounds with a hit. Of some 83,000 tested, about 20% had one in any assay.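 Plates (96-well) were seeded with cells, treated with compound at one concentration, and incubated for 48 hours before percent growth was determined.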 Unmarked numbers belong to inactive results. The source made the active and inactive calls. The calls were made as follows: active = growth percent below 10; inactive = the rest.",
  "data": [
    {"test_system": "MDA-MB-468 breast", "experiment": "NCI-60 one-dose screen, 48 h (100 = growth as untreated, 0 = no growth, -100 = all killed)", "conditions": "10 µM unless noted", "values": [
      {"smiles": "N=c1c2cc(-c3ccccc3)oc2ncn1/N=C/c1ccc(Br)cc1", "growth": "68.3%"},
      {"smiles": "Cc1c(C(=O)Nc2nc(-c3ccccc3)cs2)nnn1-c1cccc2ccccc12", "growth": "12.3% [50 µM]"},
      {"smiles": "CCCCSc1cc(C)nc(N)n1", "growth": "95.8%"},
      {"smiles": "COc1cc2c(c(OC)c1OC)C(=O)CC(c1cccc(C(=O)Nc3ccc(C#N)cc3)c1)O2", "note": "(stereo not given)", "growth": "58.9%"},
      {"smiles": "c1ccc(Oc2c3ccccc3nc3ccccc23)cc1", "growth": "-4.55% (active)"},
      {"smiles": "O=C(CSc1nc2sc3c(c2c(=O)n1-c1ccc(Cl)cc1)CCCC3)NNC(=O)Nc1ccc(Cl)c(C(F)(F)F)c1", "growth": "-42.4% (active)"},
      {"smiles": "CN1CCN(Cc2ccc(NC(=O)c3cncc(C#Cc4cnn5ccccc45)c3)cc2C(F)(F)F)CC1", "growth": "-36.1% (active)"},
      {"smiles": "Cc1ccc(-c2nc(C(Cl)Cl)n3nc(-c4ccccc4)cc3n2)cc1", "growth": "-21.1% (active)"},
      {"smiles": "O=[N+]([O-])c1cccc(-c2nc3sccn3c2-c2ccnc(NCCCNS(=O)(=O)c3ccc(F)cc3)n2)c1", "growth": "-8.54% (active)"},
      {"smiles": "O=C(Nc1cc(=O)[nH]c(=O)[nH]1)C(Cl)Cl", "growth": "98.5%"},
      {"smiles": "Cc1cc2nc(C(Cl)Cl)nc(-c3ccccc3)n2n1", "growth": "-20.7% (active)"},
      {"smiles": "C=CCOc1ccc(N=NC(C#N)C#N)cc1", "growth": "30.3%"},
      {"smiles": "COc1ccc(-n2ncn(CCCCCCn3cnn(-c4ccc(OC)cc4)c3=O)c2=O)cc1", "growth": "84.8%"},
      {"smiles": "Nc1cccc2cccc([N+](=O)[O-])c12", "growth": "109%"},
      {"smiles": "COc1ccc(NC(=O)Cn2c(=O)sc3c(-c4ccc(Cl)cc4)cc(-c4ccc(Cl)cc4)nc32)cc1", "growth": "114%"},
      {"smiles": "CCN(CC)c1nc(SCc2ccccc2Cl)ncc1C", "growth": "69.6%"},
      {"smiles": "C#CCOc1ccc2ncnc(Nc3cccc(NC(=O)CCl)c3)c2c1", "growth": "68.5%"},
      {"smiles": "CN(CCOc1ccc(CC2SC(=O)NC2=O)cc1)c1ccccn1", "note": "(stereo not given)", "growth": "100%"},
      {"smiles": "COC(=O)c1nc(=S)[nH]c(C(=O)OC)c1C(=O)c1ccccc1", "growth": "97.3%"},
      {"smiles": "COc1ccc(/C=C/C(=O)/C=C/c2cc3ccccc3[nH]c2=O)cc1", "growth": "43.9%"},
      {"smiles": "COc1ccc2c(c1)N(Cc1ccc(Cl)cc1)CCC2N1CCCC1=O", "note": "(stereo not given)", "growth": "42.3%"},
      {"smiles": "COc1cccc(/C=C2\\Oc3cc(OCCCN4CCCC4)ccc3C2=O)c1", "growth": "69.4%"},
      {"smiles": "CN1CCC(=C(c2ccccc2)c2ccccc2)C(c2ccccc2)C1", "note": "(stereo not given)", "growth": "87.6%"},
      {"smiles": "Cc1c([C@H](C(Cl)Cl)[C@H](O)[C@H]2C[C@H](C)C(=O)O2)ccc2c1C(=O)[C@H]1[C@H]2C[C@@H](Br)[C@@]23O[C@@H](CO[C@H]2O)CC13C", "note": "(stereo not given in full)", "growth": "17.5%"},
      {"smiles": "C[C@@H]1C[C@H]2C(=O)O[C@@H](C)[C@H](NC(=O)[C@H](Cc3cc(F)cc(F)c3)NC(=O)Nc3ccc(Cl)cc3F)C(=O)N3C[C@H](O)C[C@H]3C(=O)N3CCN(C)C[C@H]3C(=O)N[C@@H](C)C(=O)N2C1", "growth": "11.5%"},
      {"smiles": "CCN1CCN(/C(=N\\c2sc(-c3ccccc3)nc2-c2ccccc2)c2ccccc2)CC1", "growth": "75.3%"},
      {"smiles": "Brc1ccc(-c2cnc3nonc3n2)cc1", "growth": "50.1%"},
      {"smiles": "CC1(C)CC[C@]23CC[C@]4(C)[C@H](CC[C@@H]5[C@@]6(C)C/C(=C/c7ccncc7)C(=O)C(C)(C)[C@@H]6CC[C@]54C)[C@H]2[C@H]1OC3", "growth": "91.1%"},
      {"smiles": "COc1ccc(Cl)c([N+](=O)[O-])c1", "growth": "99.9%"},
      {"smiles": "O=C(CN1C(=O)S/C(=C\\C(Cl)=C\\c2ccccc2)C1=O)NCCc1ccc(O)cc1", "growth": "17.3%"},
      {"smiles": "COc1ccc(-c2c(-c3nc4ccc(N5CCOCC5)cc4[nH]3)[nH]c(C)c2C(C)=O)cc1", "growth": "23.1%"},
      {"smiles": "O=C(CCc1nnc2sc(-c3ccc(Cl)cc3Cl)nn12)c1nc2ncccc2[nH]1", "growth": "-66% (active)"},
      {"smiles": "Cc1sc2nc(NCCN)[nH]c(=O)c2c1C", "growth": "80%"},
      {"smiles": "CC(C)(C)c1cnc(CSc2cnc(NC(=O)C3CCNCC3)s2)o1", "growth": "-43.7% (active)"},
      {"smiles": "NC(Cc1ccccc1)C(=O)NC(Cc1ccccc1)C(=O)O", "note": "(stereo not given)", "growth": "102% and 92.8%"},
      {"smiles": "CCNC(=O)OCCc1c2ccccc2nc2ccccc12", "growth": "108%"},
      {"smiles": "Cn1nc(N)c2cc([C@@H]3Nc4ccc5[nH]ncc5c4[C@H]4C5CCC(C5)[C@@H]34)ccc21", "note": "(stereo not given in full)", "growth": "-2.64% (active)"},
      {"smiles": "COc1ccc(N2CCN(C(=O)CSc3ccc(-c4nc5cc(C)c(C)cc5[nH]4)cn3)CC2)cc1", "growth": "49.5%"},
      {"smiles": "COc1ccc(Cc2nn(CC(=O)N/N=C/c3ccc(Cl)cc3)c(=O)c3c(C)noc23)cc1", "growth": "80.4%"},
      {"smiles": "Cc1cscc(C)c1=S", "growth": "72.3%"}
    ]}
  ]
}
